Screening results: PubChem BioAssay, National Center for Advancing Translational Sciences (NCATS)
In the library only some 1.3% were active in any assay of this set; here they are far more common.
USP1-UAF1 inh: USP1/UAF1 (human) deubiquitinase inhibition | 0.23% of 390,000 active | Potency, µM (highest dose often 57.1 µM), for inactives: at the top dose activity change, negative = inhibition, hits mostly inhibitors | recombinant USP1/UAF1, Ub-Rhodamine cleavage fluorescence; note: % is set by controls: 0 for no effect and ±100 for the full control effect; nearly all actives have a fitted effect of over 60% in size
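USP1/UAF1 complex (1 nM) preincubated 15 min at room temperature with compound, then Ub-Rho substrate (150 nM final) added. Kinetic fluorescence at 480/540 nm over 6 reads at 60 s intervals; 50 mM HEPES pH 7.8, 0.5 mM EDTA, 0.1 mg/ml BSA, 1 mM TCEP, 0.01% Tween-20.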
ALOX12 inh: blocks human arachidonate 12S-lipoxygenase. P18054. purified 12hLO, xylenol orange hydroperoxide absorbance. Potency, µM (highest dose often 108 µM), inactives show at the top dose activity change, negative = inhibition, most hits filed as inhibitors. 1.1% of 580,000 active. AID 1671190; note: % is set by controls: 0 for no effect and ±100 for the full control effect
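Hydroperoxide product was detected by ferrous iron/xylenol orange as the 573 to 405 nm absorbance ratio. Arachidonic acid at 40 uM (final) was turned over for 30 min at room temperature by 150 nM human 12hLO, pH 7.0 Hepes buffer, after 15 min compound preincubation.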
EPAC2 agonist: activates human EPAC2 exchange factor. Q8WZA2. EPAC2 activation, biochemical qHTS; response scale: 100% = 6.5 mM cAMP response. Potency, µM (titrated, usually from 154 µM), for inactives: at the highest dose activation, actives largely listed as activators. 0.079% of 360,000 active. AID 720711; note: nearly all actives have a fitted effect of over 50% in size
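Compounds were added across a concentration range to EPAC2 (100 nM), RAP1B-BODIPY-GDP (250 nM) and GDP (50 uM). After 5 min at room temperature, fluorescence was recorded at 5-min intervals for 30 min.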
EPAC1 antagonist: EPAC1 (human) antagonism; EPAC1 GEF assay, Rap1b-BODIPY-GDP exchange fluorescence; O95398; Potency, µM (doses to about 115 µM), for inactives: top-dose activity change, negative = inhibition, most hits filed as inhibitors; 0.14% of 360,000 active;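 note: plate controls were vehicle for no effect and positive control for full effect; nearly all actives have a fitted effect of over 50% in size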
Target sequence (O95398 whole entry, looked up): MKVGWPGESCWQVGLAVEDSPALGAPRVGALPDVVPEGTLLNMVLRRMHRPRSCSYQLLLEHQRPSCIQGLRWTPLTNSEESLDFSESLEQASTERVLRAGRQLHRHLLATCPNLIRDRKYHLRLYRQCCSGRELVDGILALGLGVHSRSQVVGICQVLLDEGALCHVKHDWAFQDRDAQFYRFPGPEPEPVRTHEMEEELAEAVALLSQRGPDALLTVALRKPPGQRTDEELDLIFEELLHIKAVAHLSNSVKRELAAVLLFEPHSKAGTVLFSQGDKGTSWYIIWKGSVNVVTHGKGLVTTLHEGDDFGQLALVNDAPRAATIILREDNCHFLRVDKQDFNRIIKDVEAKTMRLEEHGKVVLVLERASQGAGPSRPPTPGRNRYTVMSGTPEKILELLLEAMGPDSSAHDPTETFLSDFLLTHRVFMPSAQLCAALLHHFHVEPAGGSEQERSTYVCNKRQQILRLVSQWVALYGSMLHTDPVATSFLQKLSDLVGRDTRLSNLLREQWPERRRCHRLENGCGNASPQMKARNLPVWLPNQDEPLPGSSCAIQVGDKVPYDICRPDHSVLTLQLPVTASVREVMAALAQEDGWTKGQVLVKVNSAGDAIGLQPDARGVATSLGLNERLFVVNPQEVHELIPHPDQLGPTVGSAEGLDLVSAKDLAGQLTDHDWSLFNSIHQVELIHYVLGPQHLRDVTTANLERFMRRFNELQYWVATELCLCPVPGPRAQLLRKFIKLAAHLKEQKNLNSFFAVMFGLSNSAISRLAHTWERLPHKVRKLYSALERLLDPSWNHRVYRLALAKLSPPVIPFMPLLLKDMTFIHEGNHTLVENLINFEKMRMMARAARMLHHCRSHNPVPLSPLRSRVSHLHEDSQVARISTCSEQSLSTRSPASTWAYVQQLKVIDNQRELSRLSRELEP
EPAC2 antag: antagonists of human EPAC2; EPAC2 GEF exchange of Rap1B-BODIPY-GDP, fluorescence; Potency, µM (top dose mostly 114 µM), for the others: top-dose activity, negative = inhibition, actives largely listed as inhibitors; 0.18% of 360,000 active; AID 720708; note: % is set by controls: 0 for no effect and ±100 for the full control effect; nearly all actives have a fitted effect of over 45% in size
EPAC1 agonist: agonists of human EPAC1; EPAC1 agonist qHTS, biochemical assay; response scale: 100% = response to 6.5 mM cAMP; Potency, µM (titrated, usually from 154 µM), without a hit: top-dose activation, usual class: activators; AID 720707; 0.073% of 360,000 active; O95398; note: nearly all actives have a fitted effect of over 60% in size
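EPAC1 100 nM, Rap1B–BODIPY-GDP 250 nM, unlabeled GDP 50 uM; compound titration; 5 min RT; kinetic read ex480/em540 at 5-min intervals ×30 min; data normalized to 6.5 mM cAMP agonist control.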
Active calls of the source: *; ? = inconclusive; · = not tested or not shown; ! = not active in a repeat; [ ] = another dose, or the depositor's remark. Calls come from the whole dose curve; as a rule, active = well fitted curve in the direction sought with a large enough effect; inconclusive = small, poorly fitted or top-dose-only effect, or another doubt; inactive = no such curve, though single readings can be large; an effect the other way counts as inactive or inconclusive. Potency is the fitted concentration of half-maximal effect.

SMILES	USP1-UAF1 inh	ALOX12 inh	EPAC2 agonist	EPAC1 antagonist	EPAC2 antag	EPAC1 agonist
Cc1noc(C)c1-c1cc(NC2CCNCC2)ncn1	·	22µM*	·	·	·	·
CC(C)Cn1c(C23CC4CC(CC(C4)C2)C3)n[nH]c1=S	-22%	28µM*	3%	15%	-4%	-4%
CCN(CC)CCCNC(=O)c1cc(Nc2ccc(OC)cc2)nc2ccccc12	-11%	26%	2%	2%	3%	4%
COCCn1c(-c2ccc(OC)cc2)c(-c2ccc(OC)cc2)oc1=O	-13%	8%	2%	16%	35µM*	-2%
COc1cc2nc(SCC(=O)Nc3ccc(C)cc3)n(-c3ccccc3)c(=O)c2cc1OC	·	11%	·	·	·	·
O=C(Nc1ccc(CC(=O)N2CCOCC2)cc1)c1cc(Br)ccc1F	·	8%	·	·	·	·
Clc1ccc2nc(-c3ccco3)c(Cc3ccccc3)n2c1	·	18µM*	1%	?	-29%	6%
CCN(CC)C(=O)CSc1nnc(-c2cccs2)n1Cc1ccco1	-5%	46%	10µM*	8%	11%	0%
c1ccc(C[n+]2csc3ccccc32)cc1	1%	?	-14%	-12%	4%	-2%
O=c1c(O)c(-c2ccccc2)oc2cc(O)cc(O)c12	-29%	11%	8%	-19%	-12%	-21%
COc1ccc(NC(=O)c2c[nH]n3c(=O)cc(C4CCN(C(=O)OC(C)(C)C)CC4)nc23)cc1Cl	?	40µM*	6%	-4%	?	14%
Cc1ccc(C(NC(=O)C(C)C)c2cc([N+](=O)[O-])c3cccnc3c2O)cc1 (centres undefined)	?	16µM*	-10%	50µM*	0%	-6%
CCCNC(=O)CNC(=O)CCc1ncc(-c2ccc(C)cc2)o1	·	19%	·	·	·	·
COc1ccc(CCNC(=O)CSCc2cnn(-c3ccccc3)c2-n2cccc2)c(OC)c1	·	-3%	·	·	·	·
Nc1c(C(=O)c2ccc(Cl)cc2)oc2ccccc12	2%	-11%	-6%	2%	0%	7%
CC[n+]1c(/C=C(\C)OC)sc2ccccc21	-17%	?	2%	-21%	-8%	2%
COc1ccc(C(=O)C(Br)C(=O)c2ccc(OC)cc2)cc1	·	6.3µM*	·	·	·	·
CCCC(=O)Nc1ccccc1NC(=O)c1ccc(C(C)(C)C)cc1	·	1%	·	·	·	·
CC(C)(C)CC(=O)Nc1nc2c(s1)C[C@@H]1[C@](C)(CO)[C@H](O)CC[C@@]1(C)[C@@H]2CC(=O)NC1CCCCC1	·	-2%	·	·	·	·
O=C(N[C@@H]1CN(Cc2cccc(F)c2)C[C@H]1CO)c1ccccc1	·	-6%	·	·	·	·
CC(=O)NC1(C)CCN(Cc2ccccc2-c2ccc3ccccc3c2)C1 (centres undefined)	·	32µM*	·	·	·	·
COc1cc(C2C=C(c3cccs3)Nc3ncnn32)cc(OC)c1OC (centres undefined)	?	·	24%	82%	120%	100µM*
CC(C)Cc1ccc(C(C)NC(=O)C2CC2)cc1 (centres undefined)	·	10%	·	·	·	·
CC(C)NC(=S)N/N=C1\CCCCc2ccccc21	-3%	40µM*	19%	-4%	-11%[57.1 µM]	5%
CC(=O)C1=CCC(c2ccc(C)o2)N(S(=O)(=O)c2ccc(C)cc2)C1 (centres undefined)	·	10µM*	23%	-9%	-20%	-5%
SMILES	USP1-UAF1 inh	ALOX12 inh	EPAC2 agonist	EPAC1 antagonist	EPAC2 antag	EPAC1 agonist
Cn1c(-n2cccc2)c(-c2c(-c3cccc4ccccc34)[nH]c3c2c(=O)[nH]c(=O)n3C)c(=O)[nH]c1=O	·	18µM*	·	·	·	·
O=c1c(Cl)c(N2CCN(c3cccc(C(F)(F)F)c3)CC2)cnn1-c1nc2ccccc2s1	·	40%	·	·	·	·
CN(C)c1ccc(/C=C/C(=O)c2cccnc2)cc1	28µM*	213%	15%	11%	-11%	11%
O=C(NCCc1ccc(Cl)cc1)c1ccccn1	·	32µM*	·	·	·	·
CC1(C)C2CC=C(/C=N/NC(=S)NCc3ccccc3)C1C2 (centres undefined)	·	35µM*	·	·	·	·
O=C(NC1CC1)c1cc(-c2ccco2)nc2ccccc12	-8%	?	-9%	?	3%	2%
COc1ccc(OC)c(NC(=O)C(C)Oc2ccc(Br)cc2)c1 (centres undefined)	-19%	-11%	5%	-4%	13µM*	2%
COc1ccc(C=C(C#N)C(=O)c2ccccc2)cc1	·	8%	3%	5%	4%	12%
O=C(N/N=C1/CCc2ccccc21)C1CC1	0%	5%	4%	4%	2%	9%
C=CC(C)N1C(=O)S/C(=C\c2ccc(N3CCOCC3)cc2C)C1=O (centres undefined)	-14%	20%	1%	35µM*	-1%	-38%
COc1c(-c2ccc(O)c(O)c2)oc2cc(O)cc(O)c2c1=O	-17%	7.1µM*	-1%	?	-17%	-18%
CCCOc1cccc(-c2cc(C(=O)NNC(=S)NCC)c3ccccc3n2)c1	?	25µM*	-3%	-21%	-12%	9%
O=C1CC(Cc2ccccc2)C(=O)N1CCc1ccc2c(c1)OCO2 (centres undefined)	-2%	0%	-19%	11%	11µM*	7%
COc1ccc(C(=O)N2CCCn3nc(C)c(-c4ccccc4-c4ccccc4)c32)cc1	·	-18%[176 µM]	·	·	·	·
CCOc1ccccc1NC(=O)c1ncoc1-c1ccc(OC)c(OC)c1	·	57%	·	·	·	·
O=C(CSc1ncnc2ccccc12)Nc1cc(C(F)(F)F)cc(C(F)(F)F)c1	·	1%	·	·	·	·
Cc1cc(Br)ccc1OCCNCc1ccccc1	-7%	6.3µM*	3%	0%	-4%	6%
O=Cc1cccc(Oc2ncccn2)c1	-16%	15%	-4%	10%	-2%	2%
O=S(=O)(Nc1nc2ccccc2nc1NC1CCCCC1)c1ccc(F)cc1	·	0.63µM*	·	·	·	·
O=[N+]([O-])c1cc2ccccc2c(O)c1O	?	?	-2%	?	-17%	-3%
O=C1/C(=C\c2ccc(Br)cc2)SC(=S)N1NS(=O)(=O)c1ccccc1	-26%	-29%	-12%	?	18µM*	-5%
Cc1ccc2nc(C(=O)O)[nH]c2c1	·	14%	·	·	·	·
Cc1ccc(C)c(NC(NC(=O)C(C)C)C(Cl)(Cl)Cl)c1 (centres undefined)	·	2%	·	·	·	·
COc1cc2ccc(=O)oc2cc1O	-6%	12%	-6%	0%	-14%	-12%
O=C(c1ccc(COc2ccccc2Cl)o1)N1CCN(Cc2ccc3c(c2)OCO3)CC1	-11%	45µM*!	28%	-1%	-8%	29%
SMILES	USP1-UAF1 inh	ALOX12 inh	EPAC2 agonist	EPAC1 antagonist	EPAC2 antag	EPAC1 agonist
CC(C)NC(=O)C(C)N1CCN(S(=O)(=O)c2ccc3ccccc3c2)CC1 (centres undefined)	2%	1.4µM*	8%	17%	2%	7%
O=C(O)c1ccc(NC(=S)NC(=O)c2ccc(-c3ccc(Br)cc3)o2)cc1	3%	18µM*	18%	-8%	?	0%
O=S(=O)(c1ccc2nc(Nc3ccc(F)cc3)ccc2c1)N1CCCC1	-15%	-6%	·	·	·	·
NC(=O)CSc1nnc(-c2cccs2)n1Cc1ccco1	-25%	27%	6%	9%	-3%	12%
Cc1ccc(-n2c(O)c(C=Nc3ccccc3-c3n[nH]c(=S)[nH]c3=O)c3ccccc3c2=O)c(C)c1	-27%	16µM*	-1%	15%	-10%	-12%
Cn1c(=O)c2[nH]c(=S)n(Cc3ccccc3)c2n(C)c1=O	?	?	6%	-13%	-8%	4%
CCCNC(=O)CCc1c(C)nc2c(-c3ccccc3)c(C)nn2c1C	·	-23%	·	·	·	·
O=c1cc(O)c2sc3nc(C(F)(F)F)c4c(c3c2[nH]1)CCCCC4	-3%	-6%	12%	-4%	-9%	7%
